Out of some 330,000 compounds screened, about 1,900 (0.58%) were called active. Not shown: some 4% with an inconclusive outcome. The list is a sample of the results. Measured potencies and affinities stand elsewhere. Unmarked numbers belong to inactive results. Cut-off read from the data, not from the text of the source: inconclusive = inhibition above about 70% without an active follow-up result; inactive = below that.

One may read the inhibition as the drop in the measured response relative to a control, in per cent.

The experiment can be described thus: M. tuberculosis growth inhibition, HTS (AID 449762).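 Note: bacterial growth assessed after seven days of incubation.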 Conditions: M. tuberculosis H37Rv growth inhibition, 7H9 media; at 25 µM; active compounds read high.
For `COCCN(C(=O)COC(=O)/C=C/c1ccc(C)o1)c1c(N)n(Cc2ccccc2)c(=O)[nH]c1=O`, the inhibition is -11.7%.

As for `COc1cccc2c1OCC(C(=O)O)C2` (configuration not stated), the inhibition is -0.01%.

In the case of `COc1ccccc1N1CCN(C(=O)C2CC=CCC2C(=O)O)CC1` (configuration not stated), the inhibition was -1.32%.

As for `Cc1ccc(C)c(NC(=S)N(C)C)c1`, the inhibition was 1.85%.

Turning to `Cc1ccc(C)c(NNC(=O)C(=O)NNc2cc(C)ccc2C)c1`, the inhibition is 52.8%.

Turning to `O=C(Nc1cccc(S(=O)(=O)N2CCCCC2)c1)c1ccc2ncsc2c1`, the inhibition is -3.33%.

In the case of `CC(=O)c1cccc(NC(=O)c2ccc(S(=O)(=O)N3CCCCC3)cc2)c1`, the inhibition is -2.95%.

`COc1ccc(N(C(=O)Cn2cnc3ccccc32)C(C(=O)NC2CCCCC2)c2ccccc2)cc1` (configuration not stated): the inhibition was 0.85%.

Take `COc1ccc(NS(=O)(=O)c2cccc(NC(=O)CNC(C)=O)c2)cc1`: the inhibition is 3.07%.

`Cc1ccc(C(O)c2nc3ccccc3n2C)cc1` (configuration not stated): the inhibition was 6.67%.

In the case of `CN1C(=O)Cn2c1nc1ccccc12`, the inhibition was 6.02%.

In the case of `Cc1cccc(C)c1NC(=S)N(CCN(C)C)C(C)c1ccccn1` (configuration not stated), the inhibition was -5.58%.

Consider `CN(Cc1cccs1)C(=O)CCc1c[nH]c2ccccc12`, for which the inhibition is 4.68%.

In the case of `COC(=O)c1ccc(CSc2nc(C(F)F)cc(C)c2C#N)o1`, the inhibition is -2.24%.

With `COC(=O)c1ccc(CSc2ncnc3ccccc23)o1`, the inhibition is -4.26%.

Take `O=C(NNc1ncnc2ccccc12)c1cccc(Cl)c1`: the inhibition was -0.01%.

Take `CN(Cc1cccc(F)c1)C(=O)c1cccc(S(=O)(=O)N2CCN(Cc3ccccc3)CC2)c1`: the inhibition was -18.2%.

As to `Cc1ccc(CNC(=O)c2ccc(NC(=O)C3=CSCCO3)cc2)cc1`, the inhibition is -1.39%.

As for `O=C(Nc1ccc(C(=O)NCc2ccc(F)cc2)cc1)C1=CSCCO1`, the inhibition is -4.67%.

In the case of `Cc1nc(-c2ccc(Cl)cc2)sc1C1(C)CC(c2ccc(Cl)cc2)=NO1` (configuration not stated), the inhibition was 0.85%.

As to `Cc1nc(-c2ccccc2)sc1C1(C)CC(c2ccc(C#N)cc2)=NO1` (configuration not stated), the inhibition is -2.7%.

As to `c1ccc(-c2cc3ccccc3cn2)cc1`, the inhibition was 12.7%.

On to `Cc1cnc(NC2=NCCC2)s1`, for which the inhibition was 4.98%.

Regarding `CCCNC(=O)c1ccc(COc2ccc(C(C)(C)C)cc2)o1`, the inhibition is 1.87%.

As for `COc1ccccc1NC(=O)c1nn(-c2ccccc2)ccc1=O`, the inhibition is 5.5%.

As for `CN(CC(=O)NC(=O)NCc1ccco1)Cc1nc2ccccc2c(=O)[nH]1`, the inhibition is -5.09%.

`O=C(OC(C(=O)NCc1ccc2c(c1)OCO2)c1ccccc1F)c1ccco1` (configuration not stated): the inhibition was 2.01%.

For `COc1ccccc1C(=O)N/N=C(\C)CC(=O)Nc1ccc2c(c1)OCCO2`, the inhibition was 1.17%.

As to `C/C(CC(=O)Nc1ccc2c(c1)OCCO2)=N\NC(=O)c1ccccc1Cl`, the inhibition is 5.1%.

Regarding `CC(C)(C)c1ccc(C(=O)NCCCNC(=O)c2ccccn2)cc1`, the inhibition is 8.46%.

Take `COC(=O)c1c(NC(=O)CCC(=O)O)sc2c1CCCCC2`: the inhibition was 19.9%.

On to `COc1ccc(OC)c(Nc2nc(N)c([N+](=O)[O-])c(NC3CCCCC3)n2)c1`, for which the inhibition was -3.37%.

As for `Nc1nc(Nc2ccccc2)nc(NC2CCCCC2)c1[N+](=O)[O-]`, the inhibition was 29.1%.

In the case of `COc1ccc(OC)c(S(=O)(=O)N2CCN(C(=O)CCc3ccccc3)CC2)c1`, the inhibition was -9.07%.

Take `Cc1cccc(C(=O)O/N=C2/CC3CCC2(C)C3(C)C)c1` (configuration not stated): the inhibition was 5.89%.

As to `CC12CCC(C/C1=N\N=C1\NC(=O)/C(=C\c3cccc(Br)c3)S1)C2(C)C` (configuration not stated), the inhibition was 21.6%.

Take `COc1ccc(CC(=O)O/N=C(\N)Cc2ccc(OC)c(OC)c2)cc1`: the inhibition is 2.93%.

As to `O=C1c2ccccc2CN1C(CO)Cc1ccccc1` (configuration not stated), the inhibition is -7.4%.

As to `C/C(CCc1ccc2c(c1)OCO2)=N\NC(=O)c1ccccc1`, the inhibition is 1.21%.

Consider `COCCNC(=S)N/N=C(\C)CCc1ccc2c(c1)OCO2`, for which the inhibition is 8.49%.

Take `O=C(N/N=C/c1ccccc1OC(=O)N1CCOCC1)c1cccs1`: the inhibition is 25.5%.

Take `COc1ccc(NS(=O)(=O)c2cccc(C(=O)Nc3cccc(C(=O)O)c3)c2)cc1`: the inhibition is -7.77%.

Regarding `CCOc1cc(/C=N/NC(=O)COc2ccc(C)cc2)ccc1OC(=O)c1cccs1`, the inhibition was 8.62%.

Regarding `COc1cc(/C=N/NC(=O)COc2ccccc2C)ccc1OC(=O)c1cccs1`, the inhibition is -7.68%.

For the molecule `COC(=O)c1cc(S(=O)(=O)Nc2nn(C)c3ccccc23)oc1C`, the inhibition was 1.72%.

`COCCN(C(=O)COC(=O)CSc1ccc2ccccc2c1)c1c(N)n(Cc2ccccc2)c(=O)[nH]c1=O`: the inhibition was 0.46%.

Consider `C=CCNC(=O)c1onc(CSc2ccncc2)c1C(=O)NCC=C`, for which the inhibition was -11.3%.

For the molecule `Cc1ccc(S(=O)(=O)n2nc(C)c(S(=O)(=O)N3CCOCC3)c2C)cc1`, the inhibition was -4.96%.

On to `Cc1ccc(-c2cc(C(F)(F)F)n3ncc(C(=O)N4CCCCC4c4cccnc4)c3n2)cc1` (configuration not stated), for which the inhibition is -0.42%.

As for `O=C(c1cnn2c(C(F)(F)F)cc(-c3ccccc3)nc12)N1CCCCC1c1cccnc1` (configuration not stated), the inhibition was 61.7%.

Turning to `C[C@]12c3[nH]c4ccccc4c3CCN1C(=O)C(CC(=O)NCC13CC4CC(CC(C4)C1)C3)C[C@@H]2C(=O)N1CCCCC1` (some centres not stated), the inhibition is 21.5%.

Turning to `CC(C)N(C(=O)[C@H]1CC(CC(=O)NCC23CC4CC(CC(C4)C2)C3)C(=O)N2CCc3c([nH]c4ccccc34)[C@]12C)C(C)C` (some centres not stated), the inhibition was 69.1%.

For the molecule `COc1cc([N+](=O)[O-])ccc1NC(=O)NCc1ccco1`, the inhibition is -4.54%.

For the molecule `COc1ccccc1CNC(=O)c1c(-c2ccccc2)nn(-c2ccccc2)c1C`, the inhibition is 6.07%.

On to `CC(=O)c1c(N2CCOCC2)[nH]c(-c2ccccc2)nc1=S`, for which the inhibition was 43.5%.

Regarding `CC(=O)c1c(N2CCN(Cc3ccccc3)CC2)[nH]c(-c2ccccc2)nc1=S`, the inhibition is -2.96%.

As for `CC(C)[C@H](NC(=O)[C@@H]1Cc2ccccc2CN1C(=O)OC(C)(C)C)C(=O)NCc1ccco1`, the inhibition was 2.19%.

As for `COc1ccc([N+](=O)[O-])cc1NS(=O)(=O)c1cccc(C(=O)OC2CCOC2=O)c1` (configuration not stated), the inhibition is -6.35%.

Regarding `O=C(NCCc1csc(-c2cccnc2)n1)c1ccccc1`, the inhibition is -11.6%.

Regarding `O=C1CN(C(=O)OCc2ccccc2)c2ccccc2N1`, the inhibition is -1.7%.

For the molecule `CN(c1ccccc1)S(=O)(=O)c1ccc(Cl)c(C(=O)NCc2ccccc2CN2CCCC2)c1`, the inhibition was -5.7%.

On to `O=C(NCc1ccccc1CN1CCCC1)c1cccc(S(=O)(=O)N2CCCC2)c1`, for which the inhibition was -11.2%.

With `CC1CCCCC1NC(=O)c1ccc2c(c1)OCCO2` (configuration not stated), the inhibition is 8.58%.

With `CC1CCCCC1NC(=O)c1cc(=O)[nH]c2ccccc12` (configuration not stated), the inhibition was -4.11%.

Turning to `Cc1ccc(C(OC(=O)c2ccco2)C(=O)NCc2cccs2)cc1` (configuration not stated), the inhibition was 3.55%.

For `O=C(O)c1cccc(NC(=S)NC(=O)c2ccc(-c3ccc(Cl)cc3)o2)c1`, the inhibition is 1.13%.

In the case of `Cc1cc2ncn(C(=O)c3ccc4c(c3)OCO4)c2cc1C`, the inhibition is 6.27%.

In the case of `Cc1cccc(C(=O)Nc2ccc(S(=O)(=O)N3CCOCC3)cc2)c1[N+](=O)[O-]`, the inhibition is 6.13%.

As for `COc1cccc2sc(Nc3nnc(-c4ccccc4Cl)o3)nc12`, the inhibition was 46.2%.

As for `COc1ccccc1-c1nnc(Nc2nc3c(OC)cccc3s2)o1`, the inhibition is 6.89%.

Take `COc1cccc(CN2CCN(Cc3cc4ccccc4o3)CC2CCO)c1` (configuration not stated): the inhibition was -6.38%.

As for `CC(C)OCCCn1c(-c2ccc(Br)cc2)c[nH]c1=S`, the inhibition is 8.53%.

For `COc1ccc(OC)c(-n2c(-c3cccc(O)c3)n[nH]c2=S)c1`, the inhibition was 2.31%.

For the molecule `CCN(CC)C(=O)c1cc2cc([N+](=O)[O-])ccc2s1`, the inhibition was 6.23%.

Take `CCN(CC)C(=O)c1ccc(Oc2ccc([N+](=O)[O-])cc2Cl)cc1`: the inhibition was 4.15%.

Turning to `O=C(COc1ccc(Br)cc1)N1CCc2ccccc2C1`, the inhibition was 1.78%.

As to `CC(C)C(NC(=O)c1c(F)cccc1F)C(=O)N1CCN(c2ccccc2F)CC1` (configuration not stated), the inhibition was 5.13%.

For the molecule `O=C(/C(=N\Nc1ccc(Br)cc1)Sc1nnnn1-c1ccccc1)c1ccccc1`, the inhibition is 2.41%.

Take `O=C(O)c1ccc(N=N/C(=N\Nc2ccc(C(=O)O)cc2)c2ccccc2)cc1`: the inhibition was 11.8%.

Turning to `O=C(Cc1n[nH]c(=O)c2ccccc12)Nc1cccc(S(=O)(=O)N2CCCCCC2)c1`, the inhibition is 34.4%.

Regarding `c1ccc(Cn2nnc3c(N4CCc5ccccc54)ncnc32)cc1`, the inhibition was -4.04%.

As for `c1ccc(Cn2nnc3c(N4CCCC4)ncnc32)cc1`, the inhibition is 1.78%.

Regarding `CC(c1ccccc1)n1cnc2ccccc2c1=O` (configuration not stated), the inhibition was 3.81%.

As to `CCOC(=O)Cn1c(C(C)=O)nc2ccccc21`, the inhibition was -5.86%.

For the molecule `CCOc1ccc2nc(SC3CC(=O)N(c4ccc(OC)cc4OC)C3=O)sc2c1` (configuration not stated), the inhibition was 37.3%.

Turning to `COc1cccc(COC(=O)Nc2ccccc2F)c1`, the inhibition is 4.89%.

For the molecule `CN(C)c1ccc(NC(=O)CN2C3CCCC2CC(NC(=O)c2ccccc2)C3)cc1` (configuration not stated), the inhibition was 49%.

Turning to `COc1cccc(C(=O)NC2CC3CCCC(C2)N3CC(=O)Nc2ccccc2)c1` (configuration not stated), the inhibition was 46.8%.

On to `COc1ccc(NC(=O)CN2C(=O)NC3(CCCc4ccccc43)C2=O)c(OC)c1` (configuration not stated), for which the inhibition is -0.44%.

Turning to `COc1ccc(OC)c(NC(=O)CN2C(=O)NC3(CCCc4ccccc43)C2=O)c1` (configuration not stated), the inhibition is 0.98%.

Turning to `COc1ccc(N2CCN(C3CCCN(Cc4ccccc4OCCO)C3)CC2)cc1` (configuration not stated), the inhibition was -8.3%.

For the molecule `CS(=O)(=O)N(CC(=O)N1CCCC1)c1ccccc1F`, the inhibition was -1.03%.

The values are drawn from PubChem BioAssay AID449762 (Southern Research Specialized Biocontainment Screening …, 2010).
